Whole data set: some 33,000 sequences, median “E-score (-0.5 to 0.5)” near -0.013, cut for the highest 2% near 0.3. This excerpt belongs to a sample that is enriched for the highest values.
Biological target: T1, Msn1 (UniProt P22148)
T1 sequence: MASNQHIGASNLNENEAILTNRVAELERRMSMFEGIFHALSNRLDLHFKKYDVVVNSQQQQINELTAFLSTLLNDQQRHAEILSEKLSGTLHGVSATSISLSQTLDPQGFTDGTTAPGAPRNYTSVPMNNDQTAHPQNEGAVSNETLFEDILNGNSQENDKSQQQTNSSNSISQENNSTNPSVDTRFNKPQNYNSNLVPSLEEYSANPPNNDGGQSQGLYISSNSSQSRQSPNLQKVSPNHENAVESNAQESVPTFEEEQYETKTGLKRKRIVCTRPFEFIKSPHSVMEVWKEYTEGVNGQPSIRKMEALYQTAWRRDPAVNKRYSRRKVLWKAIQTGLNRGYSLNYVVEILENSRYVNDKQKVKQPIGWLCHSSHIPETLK
Assay: PBM E-score (8-mer binding enrichment) (E-score (-0.5 to 0.5)); higher = stronger / more preferred TF binding
Details: protein concentration: 200 nM; construct: GST-full length
Method: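 Universal 'all 10-mer' protein binding microarrays (Agilent AMADID 015681) probed with GST-tagged S. cerevisiae TFs (full-length or DBD) made by in vitro transcription/translation (PURExpress), about 100-200 nM. Bound TF was detected with fluorescent anti-GST. Each ungapped 8-mer (which stands for itself and its reverse complement) is scored by the PBM enrichment score (E-score), a modified Wilcoxon-Mann-Whitney statistic from -0.5 to +0.5, computed with the Universal PBM Analysis Suite. Scale: above 0.35 generally sequence-specific binding.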

Row | Sequence | PBM E-score
1 | CTTACTGC | -0.143
2 | GATGGCGC | -0.252
3 | CGACACAA | 0.00596
4 | TACTCGAA | -0.00961
5 | ACATTGTG | 0.207
6 | CATTATGC | -0.00798
7 | GGGGCCAC | -0.325
8 | CTTGGACC | -0.163
9 | CTACATTA | 0.00564
10 | ACATACAT | 0.309
11 | GCAGACAC | 0.203
12 | ATATGTAC | 0.371
13 | GACATTTA | 0.474
14 | GGAGTTAA | 0.0335
15 | TATGTCAA | 0.31
16 | CTCAGACC | -0.138
17 | AAGGACTG | -0.0408
18 | CAATAAGC | 0.00863
19 | CGAATAAA | 0.309
20 | TAACAACA | 0.0839
21 | AGTGTCTC | 0.0356
22 | CTGTGTCC | 0.439
23 | AAAGATAT | 0.113
24 | AAAGCGAT | 0.00359
25 | AGCCCGCG | -0.185

Row | Sequence | PBM E-score
26 | GGTACAAC | 0.188
27 | AACATAAA | 0.0678
28 | GTGAGACA | 0.315
29 | AAACGTCT | 0.24
30 | AGAACAAA | 0.303
31 | GTCCTAAA | 0.365
32 | CACATGTA | 0.121
33 | GTGTCCGA | 0.37
34 | AGAGACAG | 0.0165
35 | AGGGACGC | -0.0191
36 | CGGGCAGC | -0.122
37 | ACGAGCTC | -0.0205
38 | ATTGGAAG | -0.0559
39 | CAAGCGTA | -0.0459
40 | GTAGCGCA | -0.107
41 | CTGGACAA | 0.43
42 | CCAGTACG | -0.0732
43 | ATCCGAAA | 0.057
44 | CTGTGACA | 0.316
45 | CGAGACAG | -0.00132
46 | GATTGCAC | 0.0495
47 | TGGGACAA | 0.471
48 | TACGTCCA | 0.179
49 | AAAAGTCT | 0.269
50 | CCGACCCC | -0.354

Row | Sequence | PBM E-score
51 | GGACATTA | 0.489
52 | GCGTCCCA | 0.0223
53 | AGAGGACC | -0.208
54 | GTATGGAA | -0.0401
55 | AATGCGTG | 0.0114
56 | GAGTCTCA | 0.00041
57 | AATGGACT | 0.19
58 | ACTATGTC | 0.292
59 | CGAGACAA | 0.365
60 | CAGAATAA | 0.0293
61 | GTTGACAA | 0.269
62 | CATGACAA | 0.383
63 | ACAAAAAA | 0.225
64 | CCATTTTA | 0.259
65 | GCGTCCTA | 0.168
66 | ACACATTG | 0.171
67 | CAGCACTG | -0.226
68 | GCGACAGA | 0.144
69 | CCTTGTCC | 0.449
70 | ACACATTA | 0.0185
71 | AAGTCTAC | 0.0709
72 | ACATACCG | 0.114
73 | AAAAGACG | 0.135
74 | TCTAAAGA | 0.205
75 | GCAAATAC | 0.0266

Row | Sequence | PBM E-score
76 | CCAGATTC | -0.389
77 | AAAAATTC | 0.182
78 | TGTCCACA | 0.455
79 | CACCAACG | 0.185
80 | CGACATAG | 0.15
81 | TAGGGAAA | -0.0483
82 | AAACTCTC | -0.0224
83 | AGGACTAG | 0.273
84 | CAGCAGAC | 0.0732
85 | AACAAGTC | 0.103
86 | AATATGCC | -0.141
87 | TAAGCTCA | -0.0986
88 | CATCTTCA | 0.0522
89 | CCACATAC | 0.0664
90 | AAGCCAGA | 0.00654
91 | CTGAGACA | 0.319
92 | AGCGAAAG | 0.00846
93 | ACGGACAA | 0.474
94 | ACATTTGG | 0.177
95 | AACATTCC | -0.0175
96 | AATGTTTC | 0.105
97 | ATACGACA | 0.133
98 | CTTATGTC | 0.374
99 | CAAAAAGA | 0.0247
100 | CAATTGTG | -0.00904

Row | Sequence | PBM E-score
101 | AGAGACCT | -0.012
102 | AAGACAAG | 0.343
103 | AGTATTGG | -0.0788
104 | CGAGGGCG | -0.271
105 | AAAATGGG | 0.182
106 | ATCGCTAG | 0.022
107 | CTCGATGA | -0.0098
108 | CAATGTGG | 0.111
109 | ATGAGACC | -0.0403
110 | CGCTGACA | 0.314
111 | AATTTGTA | 0.28
112 | ATGTACAC | 0.268
113 | CAGCCTAC | -0.125
114 | ATGTCCGG | 0.457
115 | CCCTCTGA | -0.174
116 | AGGGGGCG | -0.416
117 | AGGGACAT | 0.488
118 | GACAATAC | 0.377
119 | CGTCATAA | 0.122
120 | CAGCGAAG | -0.193
121 | GTCGGACA | 0.427
122 | CGTACAAC | 0.093
123 | AACTTGTA | 0.107
124 | GTGGACAA | 0.468
125 | GCCGATTA | -0.0616

Row | Sequence | PBM E-score
126 | TACATTGA | 0.105
127 | CTACATTC | -0.121
128 | CCTGCAAA | -0.188
129 | ACATGACA | 0.297
130 | AGTGTCCA | 0.219
131 | CAGGTCTC | -0.00322
132 | GCAAATAA | 0.0601
133 | ACAGACCG | -0.128
134 | ATTTGTTA | 0.087
135 | TAGGGTGA | -0.1
136 | AGCTTGTC | 0.168
137 | TATAGATA | 0.0139
138 | CCTTTGGC | -0.132
139 | AATTAGCG | 0.0486
140 | CGCGGTCC | -0.0855
141 | GTATGTCA | 0.35
142 | ATACAAAT | 0.335
143 | AAAATTCA | 0.308
144 | CAGACAAC | 0.212
145 | CGAATGTA | -0.00301
146 | CAGTTGTA | 0.069
147 | GCCAGGAC | 0.212
148 | CCTCGAAG | 0.0737
149 | CTGGTCGC | -0.0171
150 | ATCGTATG | 0.0884

Row | Sequence | PBM E-score
151 | ATGTTTTG | 0.12
152 | AGACATGC | 0.21
153 | AACAAAAG | 0.101
154 | AAATTGTT | 0.143
155 | AGAGGTCG | -0.105
156 | ATTAGAGA | 0.00489
157 | CGATTGTC | 0.348
158 | GCCGTCGC | -0.0331
159 | GCTTGTCC | 0.454
160 | TACGACAA | 0.352
161 | GTCGCGAA | 0.141
162 | AGTACCAA | 0.175
163 | ATTCCGGG | 0.14
164 | GACGGACA | 0.386
165 | CGACGACA | 0.17
166 | CGGACCGA | 0.165
167 | ATGTCTTC | 0.293
168 | ACAACCCA | 0.0013
169 | CAGGTGGA | -0.193
170 | ATCTTGCG | -0.0566
171 | CACATGAA | 0.0613
172 | ATTTACTA | 0.206
